Data published in PubChem BioAssay (EPA / NIEHS).
Active and inactive are the calls of the source. How the source made its calls: active means hit-call score of the fitted dose curve at least 0.9, where 1 is the maximum; inactive means score below 0.9. Peptide text beside a SMILES is read from it.

Experiment: CCTE_Shafer_MEA_acute_cross_correlation_area: CCTE's Neural Acute Assay for Area of Cross Correlation, Shafer Lab (AID 2284024);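 further: curves fitted for loss of cross-correlation area so actives lower synchrony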
Procedure: CCTE_Shafer_MEA_acute assay is conducted using Axion Biosystems 48 well microelectrode array (MEA) plates and Maestro recording system. Each well of the MEA plate contains a grid of 16 microelectrodes embedded in the culture surface. Electrically active cells, such as neurons, can be cultured over the electrodes, and electrical activity in these cells can be recorded extracellularly. The spontaneous firing of neurons is captured from each electrode on a microsecond timescale providing both temporally and spatially precise data. […] The CCTE_Shafer_MEA_acute assay uses primary cultures of rat cortical neurons. As these cultures mature over time, neural networks develop functional activity and form cohesive networks in which electrical activity can be highly coordinated. Baseline 40-minute recordings are made on days post-plating 13 or 15, followed by a secondary 40-minute recording after chemical exposure.CCTE_Shafer_MEA_acute_cross_correlation_area is a component of the CCTE_Shafer_MEA_acute assay. It measures the area under the well-wide pooled inter-electrode cross-correlation of action potential firing (not normalized to auto-correlations) within a window centered around 0 for the phase lag during a recording in a microelectrode array (MEA) using Axion Biosystems Maestro 768 channel amplifier with the AxIS adaptive spike detector. The recordings before and after chemical treatment are used to calculate a percent change in the cross correlation area in each well.Data from the assay component CCTE_Shafer_MEA_acute_cross_correlation_area was analyzed into 1 assay endpoint. This assay endpoint, CCTE_Shafer_MEA_acute_cross_correlation_area, was analyzed in the negative analysis fitting direction relative to DMSO as the negative control and baseline of activity. Using a type of functional reporter, gain or loss-of-signal activity can be used to understand electrical activity.
Spontaneous activity in the cortical cultures was recorded using an Axion Biosystems Maestro 768 channel amplifier and Axion Integrated Studios (AxIS) v1.8 (or later) software. The amplifier recorded from all channels simultaneously (gain = 1200 x; sampling rate = 12.5 kHz/channel): raw signals were filtered with a Butterworth band-pass filter (300-5000 Hz), which filters out slower local field potentials leaving only fast potentials, i.e., "spikes", arising from extracellular currents associated with action potentials (Pine 2006; Wheeler and Nam 2011). On-line spike detection of filtered signals was conducted with the AxIS adaptive spike detector, using a threshold of 8x the root mean squared (rms) noise on each channel. Any electrodes with rms noise levels greater than 5 uV were grounded (e.g., no data were recorded). Once grounded, an electrode was grounded for the duration of the experiment. All recordings were conducted at 37 C. Wells were deemed usable if on the day of the exposure >/= 10 electrodes were active (defined as >/= 5 spikes/min). On DIV 13 or 15, a minimum of three wells from one cortical culture preparation were treated with each compound (0.03-40 uM). Prior to recording baseline activity, each mwMEA plate was placed in the Maestro at 37 C and allowed to sit for 20 min while firing rates stabilized. Baseline activity (40 min) was recorded before the addition of each compound. An additional 40 min of spontaneous activity was recorded in the presence of each compound. Changes in network parameters relative to baseline were assessed following compound treatment.

Compound | outcome | AC50
Cc1c(C(=O)c2c[nH]n(C)c2=O)ccc(S(C)(=O)=O)c1C1=NOCC1 | inactive | 
COC(=O)[C@H](Cc1ccccc1)NC(=O)[C@@H](N)CC(=O)O (H-Asp-Phe-OMe) | inactive | 
Oc1ccccc1Cc1ccccc1O |  | 156 nM (active)
CCCCCCCCCCCC(=O)N(C)CC(=O)O | inactive | 
CC(C)C(=O)OCCc1ccccc1 | inactive | 
CC(CCC(=O)O)(c1ccc(O)cc1)c1ccc(O)cc1 | inactive | 
CC1(C)CC(O)CC(C)(C)N1[O] | inactive | 
C1CNCCN1 | inactive | 
Nc1cccc(N)n1 | inactive | 
CC/C=C\CCOC(=O)c1ccccc1O | inactive | 
CCCC(C)C(=O)OCC (stereo not drawn) | inactive | 
c1ccc(Nc2cccc3ccccc23)cc1 |  | 465 nM (active)
Nc1nc(N)nc(-c2ccccc2)n1 | inactive | 
